“And” between values parts separate entries of the source, which are not always exact repeats. Equal values may be shown once. Among all 360,000 compounds or so, about 1,100 (0.31%) were called active. No stated cut-off is given here; in the data, active means activation above about 7.5%; inactive means the rest. For the sample, actives were picked, then their nearest neighbours and some compounds at random.
Each compound was assayed on Methionine sulfoxide reductase A (Bos taurus) (assay: bovine MsrA enzyme activators, primary screen, biochemical, absorbance, HTS (AID 602163;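 further: 0% = vehicle and 100% = reference activator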)). Settings: purified bovine MsrA, absorbance read-out; at 10.6 µM; hits give high values.

Structure (SMILES)	activation
CC(C)CCNC(=O)C1CCC(CNc2c(N3CCC(C)CC3)c(=O)c2=O)CC1 (stereo not drawn)	-7.85% (inactive)
c1ccc(CNCc2ccc(CNCc3ccccc3)cc2)cc1	-4.45% (inactive)
CSc1ccc(Cl)c(C(=O)OCC(=O)N2CC(C)OC(C)C2)c1 (stereo not drawn)	1.67% (inactive)
O=C(O)/C=C/c1cn(Cc2ccccc2)nc1-c1cccs1	9.05% (active)
CC(C)Cn1cnc2c(SCc3ccc(Cl)cc3)nc(N)nc21	-1.84% (inactive)
CCc1ccc(NC(=O)CSc2nnc(-c3cnccn3)n2Cc2ccco2)cc1	10.3% (active)
Cc1ccc(S(=O)(=O)N2CCC(C(=O)N3CCCCCCC3)CC2)cc1	-4.45% (inactive)
COc1ccc(C(=O)OCC(=O)Nc2ccc3[nH]c(=O)[nH]c3c2)c(OC)c1OC	1.62% (inactive)
O=C(NC1CCCC1)C1c2ccccc2OCC(=O)N1Cc1ccccc1 (stereo not drawn)	-2.39% (inactive)
Cc1ccc2c(CC(=O)NCc3cccs3)coc2c1	-2.6% (inactive)
c1ccc(CN=C2Nc3ccccc3CS2)nc1	-3.81% (inactive)
O=C(CN1C(=O)NC2(CCCC2)C1=O)OCCOc1ccc(F)cc1	-0.72% (inactive)
CCOc1ccc2[nH]c(=O)c(CN(CCCO)C(C)=O)cc2c1	-0.13% (inactive)
COc1ccc(S(=O)(=O)NC(=O)C2(C)CCN2C(=O)COc2ccc(Cl)cc2)cc1 (stereo not drawn)	-2.84% (inactive)
CC(C)COC(=O)n1c(=O)oc2ccc(S(=O)(=O)N3CCCCC3)cc21	-0.43% (inactive)
COCC(=O)Nc1c(I)c(C(=O)NCC(O)CO)c(I)c(C(=O)N(C)CC(O)CO)c1I (stereo not drawn)	-1.2% (inactive)
CC1(C)SC2C(NC(=O)COc3ccccc3)C(=O)N2C1C(=O)O (stereo not drawn)	-2.47% (inactive) and -3.56% (inactive)
O=C(OCC(=O)N1CCN(c2ccccc2)CC1)c1ccc([N+](=O)[O-])s1	8.9% (active)
Cc1ccc(NC(=O)C2CC2c2ccccc2)cc1 (stereo not drawn)	1.6% (inactive)
CC1CCc2[nH]c3ccc(C(=O)N(C)CC(=O)Nc4cccc(F)c4)cc3c2C1 (stereo not drawn)	-0.36% (inactive)
Cc1cc(OC(C)C(=O)Nc2ccc(S(=O)(=O)Nc3onc(C)c3C)cc2)cc(C)c1Cl (stereo not drawn)	-4.68% (inactive)

Structure (SMILES)	activation
O=C(NC1CCc2ccccc21)C12CN(Cc3ccccc3)CC1C(c1cccc([N+](=O)[O-])c1)=NO2 (stereo not drawn)	-4.81% (inactive)
CCOc1ccc(C(C)=O)cc1COC(=O)CN1C(=O)NC2(CCCC2)C1=O	-2.45% (inactive)
S=c1nccc(-c2cc(Cl)sc2Cl)[nH]1	-10.9% (inactive)
Nc1c(NCCc2ccccc2)c2ccccc2oc1=O	-3.29% (inactive)
COC(=O)c1ccccc1NC(=O)C1(S(=O)(=O)c2ccc(Cl)cc2)CC1	-4.86% (inactive)
CCCN(CC(=O)Nc1ccccc1C)C(=O)c1ccc2[nH]c3c(c2c1)CC(C)CC3 (stereo not drawn)	17.2% (active)
COc1ccc2cc(C(=O)C3CCCN(C(=O)c4sc(C)nc4C)C3)ccc2c1 (stereo not drawn)	-0.96% (inactive)
O=C(Nc1ccc2c(c1)C(=O)OC2)Nc1cccc2ccccc12	-5.72% (inactive)
COc1ccc2nc(N3CCCC(O)C3)c(C#N)cc2c1 (stereo not drawn)	19.6% (active)
CSC1=NC2(C)CCCCC2C12C=CC(=O)C=C2 (stereo not drawn)	-3.42% (inactive)
Cc1cccc(-n2cnc(C(=O)NNC(=S)Nc3ccccc3)c2)n1	-2.6% (inactive)
S=c1[nH]nc(NCCc2ccccc2)s1	10.4% (active)
CCOc1ccc2[nH]c(=S)sc2c1	8.43% (active)
Cc1ccc(S(=O)(=O)n2nc(OC(=O)C(C)(C)C)cc2N)cc1	19.7% (active)
Cc1ccc(COC(=O)CN2C(=O)NC3(CCCC3)C2=O)cc1	10.9% (active)
NC(N)=Nc1nc2ccc(Br)cc2c(=O)[nH]1	-1.23% (inactive)
COc1cc(OC)c(C(=O)NCc2ccc3c(c2)OCO3)cc1OC	9.15% (active)
COc1ccccc1C(=O)Nc1ccc(OCC(=O)N2CCCCC2)cc1	-2.88% (inactive)
COc1ccccc1CNC(=O)C1CCN(S(=O)(=O)c2ccc3c(c2)OCCO3)CC1	-2.2% (inactive)
FC(F)(F)C1CCCN(c2nsc3ccccc23)C1 (stereo not drawn)	13% (active)
CCN(CC)C(=O)Cn1cc(S(=O)(=O)CC(=O)NCc2ccc3c(c2)OCO3)c2ccccc21	-1.14% (inactive)

Structure (SMILES)	activation
CCOC(=O)c1cc(-c2ccccc2C)n(Cc2cc(C)no2)n1	-2.88% (inactive)
O=C(COC(=O)CSc1nnc(-c2ccc(Cl)cc2)o1)Nc1cc(Cl)cc(Cl)c1	-3.64% (inactive)
Cc1cccc(NC(=O)CSc2nnc(CCCCCNC(=O)OC(C)(C)C)o2)c1C	-0.45% (inactive)
CCn1c(SCC(=O)Nc2cc(C)ccc2C)nnc1-c1cnccn1	-14% (inactive)
COc1cccc(CNn2cn[nH]c2=S)c1OCc1ccccc1	-8.32% (inactive)
O=C(c1ccco1)N1CCN(CCOc2ccccc2)CC1	-3.77% (inactive)
CCCCCCNC(=O)CSc1nccn1Cc1ccccc1	-3.24% (inactive)
CC(C)C[C@H]1CNC(=O)C(=O)N1C[C@@H]1CCCN1C[C@H](Cc1ccccc1)N1C[C@H](CC(C)C)N(CC2CCCCCC2)C(=O)C1=O	-1.34% (inactive)
COc1ccc(NC(=O)CSc2nnnn2-c2cccc(OC)c2)cc1	-2.59% (inactive)
O=C(COC(=O)c1n[nH]c2ccccc12)Nc1ccccc1Br	-2.21% (inactive)
Cc1ccc(S(=O)(=O)N(CC(=O)NN=C2CCN(C)CC2)c2ccc(F)cc2)cc1	-2.23% (inactive)
CCN(C(=O)Cc1nc(N)n[nH]1)C1(C(=O)Nc2ccccc2)CCCCC1	-1.75% (inactive)
O=C(CCN1CCN(c2ccccc2)CC1)NNC(=S)Nc1ccccc1	12.7% (active)
CN(C(=O)c1cccc(NC(=O)Cc2ccc(NC(=O)C3CCCN(C(=O)C4CCCC4)C3)cc2)c1)C1CCC1 (stereo not drawn)	-1.96% (inactive)
CCN(/N=C/c1ccc(N(C)C)cc1)c1nc2ccccc2[nH]1	-3.63% (inactive)
CC1=NN(C(=O)Cc2ccc(C)cc2)C(O)(c2cccnc2)C1 (stereo not drawn)	0.86% (inactive)
Nc1[nH]c(=S)nc2nc(-c3ccccc3)c(-c3ccccc3)nc12	4.05% (inactive)
CCC(C)CCN1CCN=C1N(C)C (stereo not drawn)	-6.93% (inactive)
COc1cccc(/C=C/C(=O)OCC(=O)N2CCN(c3ccccc3)CC2)c1	-1.19% (inactive)
O=C(Nc1ccccc1)c1nnsc1S(=O)(=O)c1ccc(Cl)cc1	-11.8% (inactive)
CC(=O)c1ccc(-n2nnnc2SCC(=O)N2CCN(C(=O)c3ccco3)CC2)cc1	-6.56% (inactive)
